Columns and labels:
Experiment in all cases: DAPPL (digital affinity profiling via proximity ligation, sequencing); 10 mM Tris-HCl pH 7.5, 50 mM NaCl, 1 mM DTT, 4% glycerol, room temperature, 30 min; GST-TFs on glutathione beads, 16-mer random dsDNA library, 0.1% formaldehyde crosslink after washing; high values mean tight binding
FLI1 = target: T1, FLI1 (Homo sapiens, UniProt Q01543 1-452); conditions: protein: recombinant; tags: N-terminal GST; dsDNA, one strand shown
T1 sequence: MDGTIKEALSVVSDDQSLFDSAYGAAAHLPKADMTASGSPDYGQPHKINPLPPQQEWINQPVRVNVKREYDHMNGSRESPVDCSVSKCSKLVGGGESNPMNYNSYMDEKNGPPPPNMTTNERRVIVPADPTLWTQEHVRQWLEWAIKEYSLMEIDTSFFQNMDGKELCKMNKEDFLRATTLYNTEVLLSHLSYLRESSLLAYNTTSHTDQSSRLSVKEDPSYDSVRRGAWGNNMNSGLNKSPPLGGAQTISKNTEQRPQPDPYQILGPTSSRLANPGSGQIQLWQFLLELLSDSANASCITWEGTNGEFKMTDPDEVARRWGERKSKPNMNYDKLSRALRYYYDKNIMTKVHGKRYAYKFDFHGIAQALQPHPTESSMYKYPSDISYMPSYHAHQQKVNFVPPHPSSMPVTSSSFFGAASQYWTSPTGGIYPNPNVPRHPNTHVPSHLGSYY
Summary of the method: (§1)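 Human transcription factors were made in yeast as GST fusions, captured on glutathione beads and barcoded with DNA. With a tag-only sample included, the pool was incubated with 200 nmole of a random double-stranded 16-mer DNA library in Tris/NaCl/DTT/glycerol buffer at room temperature for 30 min, then crosslinked with 0.1% formaldehyde after washing, ligated by proximity, amplified and sequenced. For binding signal, each hexamer's read frequency for a factor is divided by its frequency for the tag-only sample.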

ELK1 = target: T2, ELK1 (Homo sapiens, UniProt P19419 1-428); conditions: protein: recombinant; tags: N-terminal GST; dsDNA, one strand shown
T2 sequence: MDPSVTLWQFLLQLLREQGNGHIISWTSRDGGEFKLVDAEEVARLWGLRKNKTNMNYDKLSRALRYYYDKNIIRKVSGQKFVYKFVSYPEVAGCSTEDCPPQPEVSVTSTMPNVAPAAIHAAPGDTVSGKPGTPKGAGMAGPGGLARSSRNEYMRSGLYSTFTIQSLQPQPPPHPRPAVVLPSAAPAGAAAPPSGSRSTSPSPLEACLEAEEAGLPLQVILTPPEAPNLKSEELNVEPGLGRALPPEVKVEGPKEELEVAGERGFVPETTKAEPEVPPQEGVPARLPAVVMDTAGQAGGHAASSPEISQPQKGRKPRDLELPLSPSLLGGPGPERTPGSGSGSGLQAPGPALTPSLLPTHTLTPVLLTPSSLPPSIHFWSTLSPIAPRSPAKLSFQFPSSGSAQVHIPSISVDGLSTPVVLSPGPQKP
Summary of the method: as §1

GABPA = target: T3, GABPA (Homo sapiens, UniProt Q06546 1-454); conditions: protein: recombinant; tags: N-terminal GST; dsDNA, one strand shown
T3 sequence: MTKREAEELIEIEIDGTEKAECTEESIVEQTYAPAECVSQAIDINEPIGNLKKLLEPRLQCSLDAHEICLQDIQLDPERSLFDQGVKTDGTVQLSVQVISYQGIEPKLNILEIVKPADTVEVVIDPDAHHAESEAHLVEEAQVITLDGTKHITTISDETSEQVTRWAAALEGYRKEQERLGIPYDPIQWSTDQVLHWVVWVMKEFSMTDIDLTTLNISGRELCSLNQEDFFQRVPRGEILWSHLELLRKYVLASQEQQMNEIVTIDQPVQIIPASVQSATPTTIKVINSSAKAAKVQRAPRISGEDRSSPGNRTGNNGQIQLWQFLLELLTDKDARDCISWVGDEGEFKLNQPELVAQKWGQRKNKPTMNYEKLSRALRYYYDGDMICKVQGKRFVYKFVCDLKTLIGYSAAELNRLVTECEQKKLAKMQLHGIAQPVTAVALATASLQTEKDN
Summary of the method: as §1

ERG = target: T4, ERG (Homo sapiens, UniProt P11308 1-479); conditions: protein: recombinant; tags: N-terminal GST; dsDNA, one strand shown
T4 sequence: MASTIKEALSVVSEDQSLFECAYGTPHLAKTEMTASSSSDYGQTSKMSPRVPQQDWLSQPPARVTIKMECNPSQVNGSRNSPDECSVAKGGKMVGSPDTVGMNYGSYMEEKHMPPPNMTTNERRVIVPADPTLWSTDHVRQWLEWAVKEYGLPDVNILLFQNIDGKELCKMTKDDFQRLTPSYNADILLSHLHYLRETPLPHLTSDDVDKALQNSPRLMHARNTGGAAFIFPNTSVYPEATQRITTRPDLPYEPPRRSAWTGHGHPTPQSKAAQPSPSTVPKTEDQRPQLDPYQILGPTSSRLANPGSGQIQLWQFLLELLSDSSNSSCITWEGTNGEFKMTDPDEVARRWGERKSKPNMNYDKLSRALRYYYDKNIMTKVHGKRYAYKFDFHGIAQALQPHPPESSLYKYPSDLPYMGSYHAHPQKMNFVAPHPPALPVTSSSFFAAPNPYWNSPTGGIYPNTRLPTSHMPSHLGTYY
Summary of the method: as §1

ELF1 = ELF1 (Homo sapiens, UniProt P32519 1-619); conditions: protein: recombinant; tags: N-terminal GST; dsDNA, one strand shown
Summary of the method: as §1

EHF = target: T5, EHF (Homo sapiens, UniProt Q9NZC4 1-300); conditions: protein: recombinant; tags: N-terminal GST; dsDNA, one strand shown
T5 sequence: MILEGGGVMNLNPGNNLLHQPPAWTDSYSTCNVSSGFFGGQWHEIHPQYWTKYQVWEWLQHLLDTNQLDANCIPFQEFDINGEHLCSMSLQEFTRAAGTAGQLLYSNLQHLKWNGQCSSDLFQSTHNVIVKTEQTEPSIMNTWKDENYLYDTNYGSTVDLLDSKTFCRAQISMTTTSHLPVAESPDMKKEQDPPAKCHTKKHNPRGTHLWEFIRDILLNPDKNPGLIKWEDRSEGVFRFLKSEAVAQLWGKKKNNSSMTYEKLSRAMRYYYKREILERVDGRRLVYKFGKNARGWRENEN
Summary of the method: as §1

SPI1 = SPI1 (Homo sapiens, UniProt P17947 1-270); conditions: protein: recombinant; tags: N-terminal GST; dsDNA, one strand shown
Summary of the method: as §1

SPIB = SPIB (Homo sapiens, UniProt Q01892 1-262); conditions: protein: recombinant; tags: N-terminal GST; dsDNA, one strand shown
Summary of the method: as §1

ELK3 = target: T6, ELK3 (Homo sapiens, UniProt P41970 1-407); conditions: protein: recombinant; tags: N-terminal GST; dsDNA, one strand shown
T6 sequence: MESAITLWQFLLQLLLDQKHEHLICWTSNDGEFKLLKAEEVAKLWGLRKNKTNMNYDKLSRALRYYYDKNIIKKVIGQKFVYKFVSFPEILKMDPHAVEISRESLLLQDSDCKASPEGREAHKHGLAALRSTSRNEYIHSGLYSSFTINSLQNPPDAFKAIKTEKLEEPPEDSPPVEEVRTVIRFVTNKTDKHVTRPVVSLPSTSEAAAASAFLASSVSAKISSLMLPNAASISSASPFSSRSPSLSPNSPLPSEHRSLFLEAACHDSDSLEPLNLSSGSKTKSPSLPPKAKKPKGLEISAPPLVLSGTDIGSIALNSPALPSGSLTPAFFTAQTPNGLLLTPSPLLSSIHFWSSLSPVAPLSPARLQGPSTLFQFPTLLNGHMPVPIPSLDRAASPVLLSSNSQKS
Summary of the method: as §1

FEV = target: T7, FEV (Homo sapiens, UniProt Q99581 1-238); conditions: protein: recombinant; tags: N-terminal GST; dsDNA, one strand shown
T7 sequence: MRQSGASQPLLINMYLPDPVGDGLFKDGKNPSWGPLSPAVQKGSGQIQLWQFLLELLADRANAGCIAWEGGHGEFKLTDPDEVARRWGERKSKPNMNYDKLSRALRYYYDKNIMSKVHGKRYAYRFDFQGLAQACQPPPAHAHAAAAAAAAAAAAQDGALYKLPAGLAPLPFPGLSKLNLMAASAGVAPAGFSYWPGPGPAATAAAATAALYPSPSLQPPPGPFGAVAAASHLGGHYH
Summary of the method: as §1

ETV5 = ETV5 (Homo sapiens, UniProt P41161 1-510); conditions: protein: recombinant; tags: N-terminal GST; dsDNA, one strand shown
Summary of the method: as §1

HSF1 = HSF1 (Homo sapiens, UniProt Q00613 1-529); conditions: protein: recombinant; tags: N-terminal GST; chain copies: 3; dsDNA, one strand shown
Summary of the method: as §1

SPIC = target: T8, SPIC (Homo sapiens, UniProt Q8N5J4 1-248); conditions: protein: recombinant; tags: N-terminal GST; dsDNA, one strand shown
T8 sequence: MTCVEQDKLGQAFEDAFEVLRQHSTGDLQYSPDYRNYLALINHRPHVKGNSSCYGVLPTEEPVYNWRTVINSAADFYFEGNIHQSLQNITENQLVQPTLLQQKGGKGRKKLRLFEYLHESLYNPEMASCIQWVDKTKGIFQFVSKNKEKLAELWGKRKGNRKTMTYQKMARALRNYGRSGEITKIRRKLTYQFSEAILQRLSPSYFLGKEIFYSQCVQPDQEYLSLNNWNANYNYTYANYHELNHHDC
Summary of the method: as §1

ELF4 = ELF4 (Homo sapiens, UniProt Q99607 1-663); conditions: protein: recombinant; tags: N-terminal GST; dsDNA, one strand shown
Summary of the method: as §1

ELK4 = target: T9, ELK4 (Homo sapiens, UniProt P28324-2 1-405); conditions: protein: recombinant; tags: N-terminal GST; dsDNA, one strand shown
T9 sequence: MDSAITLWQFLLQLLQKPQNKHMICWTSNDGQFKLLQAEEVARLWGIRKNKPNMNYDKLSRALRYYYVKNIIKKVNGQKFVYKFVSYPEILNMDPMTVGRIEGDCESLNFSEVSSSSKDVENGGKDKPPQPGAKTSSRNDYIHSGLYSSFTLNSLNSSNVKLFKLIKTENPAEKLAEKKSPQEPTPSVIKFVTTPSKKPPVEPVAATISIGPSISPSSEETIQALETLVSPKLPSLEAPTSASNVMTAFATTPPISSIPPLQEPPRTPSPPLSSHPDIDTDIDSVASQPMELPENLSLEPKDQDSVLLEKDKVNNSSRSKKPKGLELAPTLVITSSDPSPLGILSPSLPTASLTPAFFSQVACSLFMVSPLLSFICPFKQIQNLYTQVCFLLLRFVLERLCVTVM
Summary of the method: as §1

ETV2 = target: T10, ETV2 (Homo sapiens, UniProt O00321 1-342); conditions: protein: recombinant; tags: N-terminal GST; dsDNA, one strand shown
T10 sequence: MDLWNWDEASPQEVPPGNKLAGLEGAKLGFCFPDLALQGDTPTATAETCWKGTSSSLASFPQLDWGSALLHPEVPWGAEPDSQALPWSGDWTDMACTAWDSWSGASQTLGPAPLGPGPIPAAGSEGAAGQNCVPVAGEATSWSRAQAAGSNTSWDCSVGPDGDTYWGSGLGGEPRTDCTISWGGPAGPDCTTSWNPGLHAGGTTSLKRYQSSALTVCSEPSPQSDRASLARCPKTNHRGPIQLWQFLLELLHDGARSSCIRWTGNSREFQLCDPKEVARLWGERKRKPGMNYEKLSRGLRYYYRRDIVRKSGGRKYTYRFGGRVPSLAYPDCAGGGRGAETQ
Summary of the method: as §1

ELF3 = target: T11, ELF3 (Homo sapiens, UniProt P78545 1-371); conditions: protein: recombinant; tags: N-terminal GST; dsDNA, one strand shown
T11 sequence: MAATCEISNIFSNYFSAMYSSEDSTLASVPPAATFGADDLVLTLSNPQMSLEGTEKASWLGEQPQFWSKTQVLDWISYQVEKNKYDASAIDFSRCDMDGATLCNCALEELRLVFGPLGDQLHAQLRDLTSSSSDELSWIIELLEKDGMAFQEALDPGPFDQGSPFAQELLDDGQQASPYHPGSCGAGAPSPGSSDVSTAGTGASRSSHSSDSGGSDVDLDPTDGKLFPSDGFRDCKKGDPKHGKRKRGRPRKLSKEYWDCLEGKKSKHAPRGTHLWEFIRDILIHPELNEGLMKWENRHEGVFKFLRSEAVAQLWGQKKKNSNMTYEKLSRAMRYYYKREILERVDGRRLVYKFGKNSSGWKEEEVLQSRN
Summary of the method: as §1

CRX = CRX (Homo sapiens, UniProt O43186 1-299); conditions: protein: recombinant; tags: N-terminal GST; dsDNA, one strand shown
Summary of the method: as §1

ETV1 = ETV1 (Homo sapiens, UniProt P50549 1-477); conditions: protein: recombinant; tags: N-terminal GST; dsDNA, one strand shown
Summary of the method: as §1

Sequence of ELF1 (P32519 whole entry): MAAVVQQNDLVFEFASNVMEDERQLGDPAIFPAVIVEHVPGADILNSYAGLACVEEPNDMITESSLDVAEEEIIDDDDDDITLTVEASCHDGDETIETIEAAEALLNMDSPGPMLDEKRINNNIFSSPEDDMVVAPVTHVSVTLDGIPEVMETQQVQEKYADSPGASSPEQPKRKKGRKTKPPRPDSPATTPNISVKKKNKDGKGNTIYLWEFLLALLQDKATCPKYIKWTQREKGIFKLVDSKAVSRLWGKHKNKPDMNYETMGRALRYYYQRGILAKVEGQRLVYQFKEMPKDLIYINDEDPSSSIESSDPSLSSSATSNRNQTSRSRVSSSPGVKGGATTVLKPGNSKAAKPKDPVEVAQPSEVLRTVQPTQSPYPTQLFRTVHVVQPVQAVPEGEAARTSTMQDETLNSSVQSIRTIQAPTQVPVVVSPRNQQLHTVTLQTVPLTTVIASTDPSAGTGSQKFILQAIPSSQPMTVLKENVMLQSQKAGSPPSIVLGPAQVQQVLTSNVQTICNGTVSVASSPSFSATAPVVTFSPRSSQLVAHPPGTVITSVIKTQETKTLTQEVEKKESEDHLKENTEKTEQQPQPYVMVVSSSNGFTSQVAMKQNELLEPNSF
Sequence of CRX (O43186 whole entry): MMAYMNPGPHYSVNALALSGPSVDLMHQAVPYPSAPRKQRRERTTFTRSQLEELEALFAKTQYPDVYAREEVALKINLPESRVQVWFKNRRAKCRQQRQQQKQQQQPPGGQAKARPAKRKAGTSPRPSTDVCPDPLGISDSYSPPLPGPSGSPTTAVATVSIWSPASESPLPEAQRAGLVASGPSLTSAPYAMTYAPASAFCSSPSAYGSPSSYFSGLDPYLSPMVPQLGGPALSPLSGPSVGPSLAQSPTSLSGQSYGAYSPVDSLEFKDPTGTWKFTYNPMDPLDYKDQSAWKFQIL
Sequence of SPIB (Q01892 whole entry): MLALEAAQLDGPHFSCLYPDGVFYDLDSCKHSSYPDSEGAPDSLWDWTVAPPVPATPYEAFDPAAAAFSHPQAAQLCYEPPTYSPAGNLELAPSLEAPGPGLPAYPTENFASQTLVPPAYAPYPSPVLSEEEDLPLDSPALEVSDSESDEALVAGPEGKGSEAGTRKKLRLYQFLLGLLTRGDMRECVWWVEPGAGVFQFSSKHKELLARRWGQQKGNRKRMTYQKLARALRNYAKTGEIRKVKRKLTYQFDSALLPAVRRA
Sequence of ELF4 (Q99607 whole entry): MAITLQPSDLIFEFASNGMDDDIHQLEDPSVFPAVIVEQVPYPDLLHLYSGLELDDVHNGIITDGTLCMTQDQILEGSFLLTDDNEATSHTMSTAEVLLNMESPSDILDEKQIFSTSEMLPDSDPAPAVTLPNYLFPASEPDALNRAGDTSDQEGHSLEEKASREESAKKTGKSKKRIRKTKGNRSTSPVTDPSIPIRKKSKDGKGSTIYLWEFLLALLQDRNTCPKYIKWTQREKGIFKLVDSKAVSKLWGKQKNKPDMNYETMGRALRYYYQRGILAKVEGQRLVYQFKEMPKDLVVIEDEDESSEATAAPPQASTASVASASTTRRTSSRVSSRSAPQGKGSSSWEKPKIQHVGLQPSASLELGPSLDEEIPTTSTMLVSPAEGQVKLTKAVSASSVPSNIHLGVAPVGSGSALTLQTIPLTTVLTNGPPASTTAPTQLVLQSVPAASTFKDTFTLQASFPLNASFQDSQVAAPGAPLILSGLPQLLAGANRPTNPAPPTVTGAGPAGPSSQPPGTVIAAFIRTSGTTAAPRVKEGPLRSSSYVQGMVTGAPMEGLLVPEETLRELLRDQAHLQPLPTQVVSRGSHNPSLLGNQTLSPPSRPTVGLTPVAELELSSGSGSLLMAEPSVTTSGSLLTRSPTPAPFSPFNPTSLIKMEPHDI
Sequence of HSF1 (Q00613 whole entry): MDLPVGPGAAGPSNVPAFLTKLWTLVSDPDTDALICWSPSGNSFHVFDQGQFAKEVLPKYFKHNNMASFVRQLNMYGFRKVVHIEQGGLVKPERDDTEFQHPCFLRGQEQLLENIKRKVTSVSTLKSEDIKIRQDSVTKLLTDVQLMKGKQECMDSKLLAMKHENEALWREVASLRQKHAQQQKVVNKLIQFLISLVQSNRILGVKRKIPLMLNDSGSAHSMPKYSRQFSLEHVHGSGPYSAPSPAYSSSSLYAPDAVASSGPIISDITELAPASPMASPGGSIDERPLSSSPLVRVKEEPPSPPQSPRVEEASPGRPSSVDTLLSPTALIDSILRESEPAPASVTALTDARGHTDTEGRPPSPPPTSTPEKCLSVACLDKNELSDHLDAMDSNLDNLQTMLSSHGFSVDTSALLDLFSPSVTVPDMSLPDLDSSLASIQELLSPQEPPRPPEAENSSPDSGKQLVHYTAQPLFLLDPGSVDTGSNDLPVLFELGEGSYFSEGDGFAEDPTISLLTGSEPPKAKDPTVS
Sequence of ETV5 (P41161 whole entry): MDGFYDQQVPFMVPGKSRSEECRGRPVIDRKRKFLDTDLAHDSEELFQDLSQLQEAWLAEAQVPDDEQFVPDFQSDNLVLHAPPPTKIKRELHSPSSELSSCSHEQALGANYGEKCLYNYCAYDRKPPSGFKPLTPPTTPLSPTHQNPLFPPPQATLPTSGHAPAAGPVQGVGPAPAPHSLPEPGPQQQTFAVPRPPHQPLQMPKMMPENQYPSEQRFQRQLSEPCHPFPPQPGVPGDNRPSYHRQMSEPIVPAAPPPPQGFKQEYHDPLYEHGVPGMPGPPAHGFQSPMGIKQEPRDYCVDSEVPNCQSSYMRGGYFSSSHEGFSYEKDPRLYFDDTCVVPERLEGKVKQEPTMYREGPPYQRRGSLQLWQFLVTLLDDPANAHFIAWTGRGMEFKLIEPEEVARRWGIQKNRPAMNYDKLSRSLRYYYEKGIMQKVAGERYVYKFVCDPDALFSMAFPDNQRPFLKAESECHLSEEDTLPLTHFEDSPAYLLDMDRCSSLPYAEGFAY
Sequence of ETV1 (P50549 whole entry): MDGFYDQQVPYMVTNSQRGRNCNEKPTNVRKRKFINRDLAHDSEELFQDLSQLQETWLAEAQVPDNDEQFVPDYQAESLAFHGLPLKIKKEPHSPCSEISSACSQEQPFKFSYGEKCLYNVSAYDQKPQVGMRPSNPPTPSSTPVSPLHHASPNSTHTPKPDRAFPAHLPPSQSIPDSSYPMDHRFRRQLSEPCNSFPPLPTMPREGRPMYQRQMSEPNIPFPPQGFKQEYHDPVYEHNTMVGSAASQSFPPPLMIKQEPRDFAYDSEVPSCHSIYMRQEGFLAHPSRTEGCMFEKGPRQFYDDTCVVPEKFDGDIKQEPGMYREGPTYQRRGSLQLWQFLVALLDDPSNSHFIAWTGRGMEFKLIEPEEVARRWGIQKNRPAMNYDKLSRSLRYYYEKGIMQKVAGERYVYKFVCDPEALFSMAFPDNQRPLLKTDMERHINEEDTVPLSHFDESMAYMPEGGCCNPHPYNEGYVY

Q: With ACTCAT as the sequence, how does the binding signal (FLI1) read?
A: 1.47 fold enrichment (6-mer frequency, TF over GST control)

Q: And the binding signal (ELK1)?
A: 1.34 fold enrichment (6-mer frequency, TF over GST control)

Q: What about the binding signal (GABPA) of the same sequence?
A: 1.36 fold enrichment (6-mer frequency, TF over GST control)

Q: What about the binding signal (ERG) of the same sequence?
A: 1.16 fold enrichment (6-mer frequency, TF over GST control)

Q: And the binding signal (ELF1)?
A: 1.33 fold enrichment (6-mer frequency, TF over GST control)

Q: What about the binding signal (EHF) of the same sequence?
A: 1.25 fold enrichment (6-mer frequency, TF over GST control)

Q: What about the binding signal (SPI1) of the same sequence?
A: 1.23 fold enrichment (6-mer frequency, TF over GST control)

Q: And the binding signal (SPIB)?
A: 1.35 fold enrichment (6-mer frequency, TF over GST control)

Q: What about the binding signal (ELK3) of the same sequence?
A: 1.34 fold enrichment (6-mer frequency, TF over GST control)

Q: And the binding signal (FEV)?
A: 1.32 fold enrichment (6-mer frequency, TF over GST control)

Q: And the binding signal (ETV5)?
A: 1.32 fold enrichment (6-mer frequency, TF over GST control)

Q: And the binding signal (HSF1)?
A: 1.13 fold enrichment (6-mer frequency, TF over GST control)

Q: What about the binding signal (SPIC) of the same sequence?
A: 1.26 fold enrichment (6-mer frequency, TF over GST control)

Q: And the binding signal (ELF4)?
A: 1.35 fold enrichment (6-mer frequency, TF over GST control)

Q: What about the binding signal (ELK4) of the same sequence?
A: 1.32 fold enrichment (6-mer frequency, TF over GST control)

Q: What about the binding signal (ETV2) of the same sequence?
A: 1.42 fold enrichment (6-mer frequency, TF over GST control)

Q: And the binding signal (ELF3)?
A: 1.13 fold enrichment (6-mer frequency, TF over GST control)

Q: And the binding signal (CRX)?
A: 1.19 fold enrichment (6-mer frequency, TF over GST control)

Q: What about the binding signal (ETV1) of the same sequence?
A: 1.35 fold enrichment (6-mer frequency, TF over GST control)

— paper PMC7862700, “An all-to-all approach to the identification of sequence-specific readers for epigenetic DNA modifications on cytosine”
